In PubChem BioAssay (Tox21):
Inconclusive results are not listed. Active and inactive are the calls of the source. Unless noted, calls come from the whole dose curve; as a rule, active = well fitted curve in the direction sought with a large enough effect in the repeat runs; inconclusive = weak or mixed curves; inactive = no such curve, though single readings can be large; an effect the other way counts as inactive or inconclusive.

What was measured:
[1] = qHTS assay to identify small molecule agonists of the NFkB signaling pathway (AID 1159509; active = well fitted curve in the direction sought with a large enough effect in the signal ratio in the repeat runs, not every such curve was filed as active; the % refers to the signal ratio; note: series mostly up to about 61 µM)
Summary of the method: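 Pathway activation was measured in ME-180 cells stably expressing beta-lactamase under NF-kB response element control. Substrate cleavage was read as the 460/530 nm emission shift after 5 hr compound incubation.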

[2] = qHTS assay to identify small molecule agonists of the NFkB signaling pathway - cell viability counter screen (AID 1159515; calls by dose curve; note: series mostly up to about 61 µM; nearly all actives have a fitted effect of over 55% in size)
Summary of the method: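 Cells are seeded (2,000 NFkB-bla ME-180 per well), rested overnight, and dosed with DMSO-dissolved compounds for 5 hr at 37 C. Viability is then read by CellTiter-Glo luminescence after 30 min at room temperature.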

[3] = qHTS assay to identify small molecule agonists of the endoplasmic reticulum stress response signaling pathway (AID 1159516; active = well fitted activation curve with a large enough effect in the signal ratio in the repeat runs, not every such curve was filed as active; the % refers to the signal ratio)
Summary of the method: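 Cells are seeded at 1,500 per well and incubated overnight. Compounds in DMSO are added for 5 hr at 37 C, then beta-lactamase FRET substrate for 2 hr at room temperature, and fluorescence at 460 and 530 nm is measured.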

[4] = qHTS assay to identify small molecule agonists of the endoplasmic reticulum stress response signaling pathway - cell viability counter screen (AID 1159517; calls by dose curve;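 note: HeLa cells carrying an ER stress response element beta-lactamase reporter; series mostly up to about 61 µM; nearly all actives have a fitted effect of over 50% in size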)
Summary of the method: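 Cpd-treated ESRE-bla HeLa (5 hr, 37 C) → LiveBLAzer 2 hr RT → CellTiter-Glo 30 min RT → luminescence.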

[5] = qHTS assay to identify small molecule antagonists of the retinoid-related orphan receptor gamma (ROR-gamma) signaling pathway - cell viability counter screen (AID 1159520); note: nearly all actives have a fitted effect of over 50% in size
Summary of the method: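 Tet-on ROR gamma CHO cells (1,000/well) were plated 4 hr, given compounds in DMSO for 2 hr at 37 C, then induced with 1 uM final doxycycline for 16 hr. Viability was read as ATP by CellTiter-Glo luminescence after 30 min.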

[6] = target: Nuclear receptor ROR-gamma (Homo sapiens) (UniProt P51449); test: qHTS assay to identify small molecule antagonists of the retinoid-related orphan receptor gamma (ROR-gamma) signaling pathway (AID 1159521;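 note: CHO cells with doxycycline inducible ROR-gamma driving an RORE luciferase reporter; top concentration of the series differs between compounds; nearly all actives have a fitted effect of over 50% in size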)
Summary of the method: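 Tet-on RORγ CHO cells carrying a ROR response element–luciferase reporter were pretreated with compounds for 2 h, then induced with 1 uM (final) doxycycline hyclate for 16 h at 37 C. Antagonism was read as decreased ONE-Glo luminescence.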

[7] = qHTS assay to identify small molecule agonists of the AP-1 signaling pathway - cell viability counter screen (AID 1159525; calls by dose curve; note: nearly all actives have a fitted effect of over 55% in size)
Summary of the method: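 Each titration point was normalised to DMSO and tetra n-octyl ammonium bromide controls. The read was Cell Titer Glo luminescence after 30 min at RT, following 5 h compound exposure of ME-180 AP-1-bla cells at 37 °C.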

[8] = qHTS assay to identify small molecule agonists of the AP-1 signaling pathway (AID 1159526; calls by dose curve)
[9] = target: Retinoic acid receptor RXR-alpha (Homo sapiens) (UniProt P19793); test: qHTS assay to identify small molecule agonists of the RXR signaling pathway (AID 1159527; calls by dose curve; note: nearly all actives have a fitted effect of over 35% in size)
Retinoic acid receptor RXR-alpha (Homo sapiens), sequence (P19793 whole entry, looked up): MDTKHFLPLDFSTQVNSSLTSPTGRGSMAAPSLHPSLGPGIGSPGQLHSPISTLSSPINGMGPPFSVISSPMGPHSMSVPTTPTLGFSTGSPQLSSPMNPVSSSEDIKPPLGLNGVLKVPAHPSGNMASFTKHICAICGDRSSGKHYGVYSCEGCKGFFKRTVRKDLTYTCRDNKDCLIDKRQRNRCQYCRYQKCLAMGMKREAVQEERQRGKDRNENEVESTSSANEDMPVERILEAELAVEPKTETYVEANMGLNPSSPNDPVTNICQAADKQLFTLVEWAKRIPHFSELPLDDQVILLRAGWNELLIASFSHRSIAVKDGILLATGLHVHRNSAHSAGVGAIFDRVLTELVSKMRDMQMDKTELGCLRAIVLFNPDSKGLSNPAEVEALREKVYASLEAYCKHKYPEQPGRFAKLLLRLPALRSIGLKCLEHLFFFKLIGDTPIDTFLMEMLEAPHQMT
Summary of the method: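 GeneBLAzer RXR-alpha-UAS-bla HEK 293T cells in medium with 2% charcoal-stripped FBS, pre-incubated 5 hr at 37 C, then exposed to compounds 16 hr. Beta-lactamase reporter read by FRET substrate, 2 hr room temperature, 460/530 nm emission.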

[10] = qHTS assay to identify small molecule agonists of the RXR signaling pathway - cell viability counter screen (AID 1159529); note: series mostly up to about 77 µM; nearly all actives have a fitted effect of over 50% in size
Summary of the method: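 RXR-alpha-UAS-bla HEK 293T cells in medium with 2% charcoal-stripped FBS were preincubated 5 hr, then exposed to compounds for 16 hr at 37 C. Viability was read as CellTiter-Glo luminescence after 30 min at room temperature.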

[11] = qHTS assay to identify small molecule antagonists of the retinoid acid receptor (RAR) signaling pathway - cell viability counter screen (AID 1159551); note: nearly all actives have a fitted effect of over 35% in size
Summary of the method: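 Cells (C3RL4) are plated, incubated overnight, dosed with compound in DMSO, then given retinol at 1 uM final. After 6 h at 37 C, CellTiter-Glo is added and luminescence read following 30 min at room temperature.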

[12] = qHTS assay to identify small molecule antagonists of the vitamin D receptor (VDR) signaling pathway - cell viability counter screen (AID 743225); note: nearly all actives have a fitted effect of over 50% in size
Summary of the method: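 VDR-bla HEK 293T cells, 4 h pre-incubation at 37C, then compound plus 1-alpha,25-dihydroxyvitamin D3 (3 nM final) for 16 h. After the beta-lactamase FRET read, CellTiter-Glo was added to the same wells; luminescence after 30 min at room temperature.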

[13] = qHTS assay to identify small molecule antagonists of the retinoic acid receptor (RAR) signaling pathway (AID 1159552; note: nearly all actives have a fitted effect of over 50% in size)
Summary of the method: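 RARE-luc C3RL4 cells; cpds + 1 uM (final) retinol, 6 hr, 37 C/5% CO2; luciferase reagent, 30 min RT, luminescence readout. Inhibitors of retinol-driven signal scored.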

[14] = qHTS assay to identify small molecule agonists of the retinoic acid receptor (RAR) signaling pathway (AID 1159553)
Summary of the method: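 Seed C3RL4 reporter cells at 1,000 per well and incubate overnight at 37 C. Add compounds in DMSO, incubate 6 hr. Add luciferase reagent, wait 30 min at room temperature, read luminescence.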

[15] = qHTS assay to identify small molecule antagonists of the estrogen related receptor (ERR) signaling pathway - cell viability counter screen (AID 1224818); note: series mostly up to about 46 µM
Summary of the method: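 ERR cells, 2,000/well; 6 h settle at 37 C/5% CO2; compound pin transfer (DMSO); 17.5 h at 37 C; CellTiter-Fluor, 30 min, fluorescence read.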

[16] = qHTS assay to identify small molecule antagonists of the estrogen related receptor signaling pathway with the pleiotropic PPARgamma coactivator (PGC) cell viability counter screen (AID 1224822;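 note: series mostly up to about 46 µM; viability read after 17.5 h compound exposure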)
Summary of the method: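 Multiplexed viability counter screen run in PGC/ERR cells treated with compounds for 17.5 h at 37 C; live-cell protease signal measured by CellTiter-Fluor fluorescence.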

[17] = qHTS assay to identify small molecule antagonists of the estrogen related receptor (ERR) signaling pathway (AID 1224819)
Summary of the method: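 qHTS in ERR cells, 2,000/well, 1536 format. Cpd (DMSO) added after 6 h settle, 18 h 37 C. One-Glo luminescence, 30 min RT.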

[18] = qHTS assay to identify small molecule agonists of the estrogen related receptor (ERR) signaling pathway (AID 1224820)
Summary of the method: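 An ERR cell line provided by NTP was seeded at 2,000 cells per well and allowed to settle for 6 h before compounds in DMSO were added. After 18 h at 37 C, luciferase activity was measured by One-Glo luminescence.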

[19] = qHTS assay to identify small molecule agonists of the vitamin D receptor (VDR) signaling pathway - cell viability counter screen (AID 743224)
Summary of the method: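 Cells: VDR-bla, 2,000/well, settled 4 h. Treatment: compounds in DMSO, 16 h, 37C/5% CO2. Readout: CellTiter-Glo luminescence after 30 min RT.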

Measured: Potency

CCCCOC(=O)CC(CC(=O)OCCCC)(OC(C)=O)C(=O)OCCCC
not listed: [12] | [13] | [14] | [15] | [16] | [17] | [18] | [19]
inactive: all other assays above

NC(N)=O
not listed: [12] | [13] | [14] | [15] | [16] | [17] | [18] | [19]
inactive: all other assays above

Cc1cc(=O)n(-c2ccccc2)n1C
not listed: [15] | [16] | [17] | [18] | [19]
inactive: all other assays above

O=c1ccc2ccccc2o1
not listed: [12] | [15] | [16] | [17] | [18] | [19]
inactive: all other assays above

CCC1(c2ccccc2)C(=O)NCNC1=O
not listed: [17] | [18] | [19]
inactive: all other assays above

NC(=O)c1ccccc1O
not listed: [12] | [15] | [16] | [17] | [18] | [19]
inactive: all other assays above

Cc1ccc(S(=O)(=O)NC(=O)NN2CCCCCC2)cc1
not listed: [12] | [19]
inactive: all other assays above

CCCCC(CC)COC(=O)/C=C/c1ccc(OC)cc1 (stereo not given)
not listed: [15] | [16] | [17] | [18]
inactive: all other assays above

CC(O)CN(CCN(CC(C)O)CC(C)O)CC(C)O (stereo not given)
not listed: [15] | [16] | [17] | [18]
inactive: all other assays above

O=C(O)CCCCCCCC(=O)O
not listed: [12] | [17] | [18] | [19]
inactive: all other assays above

CC(O)CO (stereo not given)
not listed: [12] | [15] | [16] | [17] | [18]
inactive: all other assays above

OCCc1ccccc1
not listed: [12] | [15] | [16] | [17] | [18] | [19]
inactive: all other assays above

N=C(N)c1ccc(OCCCCCOc2ccc(C(=N)N)cc2)cc1
not listed: [15] | [16] | [17] | [18]
inactive: all other assays above

Nc1ccc(S(=O)(=O)c2ccc(N)cc2)cc1
not listed: [12] | [15] | [16] | [17] | [18] | [19]
inactive: all other assays above

CCCN(CCC)S(=O)(=O)c1ccc(C(=O)O)cc1
not listed: [15] | [16] | [17] | [18] | [19]
inactive: all other assays above

CC(=O)Nc1nnc(S(N)(=O)=O)s1
not listed: [12] | [17] | [18] | [19]
inactive: all other assays above

Nc1ccc(O)c(C(=O)O)c1
not listed: [15] | [16] | [17] | [18]
inactive: all other assays above

O=C(O)c1[nH]n(-c2ccc(S(=O)(=O)O)cc2)c(=O)c1N=Nc1ccc(S(=O)(=O)O)cc1
not listed: [12] | [13] | [14] | [15] | [16] | [17] | [18] | [19]
inactive: all other assays above
